Screening results from PubChem BioAssay.
hDAT+cocaine: human DAT dopamine uptake with cocaine, either direction | Q01959 | LLC-PK1 hDAT cells, [14C]-dopamine uptake with cocaine IC80; actives deviate in either direction | B-score at 10 µM | 110,000 compounds, 1.3% hits;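 active = Z score or B-score, a plate-position-corrected score, falls beyond the plate's 99.7% confidence bounds, in either direction; inactive = both scores lie inside the 99.7% bounds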;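 also: scored against the spread of the other compound wells on the same plate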
Target sequence (Q01959 whole entry, looked up): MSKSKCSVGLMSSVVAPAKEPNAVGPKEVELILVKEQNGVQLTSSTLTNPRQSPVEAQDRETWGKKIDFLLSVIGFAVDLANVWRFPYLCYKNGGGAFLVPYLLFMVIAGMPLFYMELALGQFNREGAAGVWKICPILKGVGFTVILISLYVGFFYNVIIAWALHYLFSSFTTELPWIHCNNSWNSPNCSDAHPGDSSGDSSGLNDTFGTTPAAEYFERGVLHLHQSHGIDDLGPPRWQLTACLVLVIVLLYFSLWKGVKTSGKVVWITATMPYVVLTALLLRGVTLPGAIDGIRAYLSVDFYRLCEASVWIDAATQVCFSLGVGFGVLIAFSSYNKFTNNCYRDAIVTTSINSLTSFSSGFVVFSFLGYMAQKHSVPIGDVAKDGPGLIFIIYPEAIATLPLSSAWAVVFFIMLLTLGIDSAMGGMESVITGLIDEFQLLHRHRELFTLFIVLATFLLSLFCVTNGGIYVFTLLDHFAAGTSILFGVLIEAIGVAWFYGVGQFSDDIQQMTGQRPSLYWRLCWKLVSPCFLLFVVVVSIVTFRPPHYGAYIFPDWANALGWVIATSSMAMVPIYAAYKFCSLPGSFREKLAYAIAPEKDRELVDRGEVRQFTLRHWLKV
WT yeast gro inh: growth inhibition of WT yeast, mitochondrial fusion screen | 190,000 compounds, 2.1% hits | AID 1362 | mitochondrial fusion phenotypic screen, WT strain | inhibition, % at 10 µM; in the data active = inhibition above about 58%; tested in S. cerevisiae
PTEN del growth: suppresses growth of cells with PTEN deletion | viability, % at 10 µM | AID 827 | 140,000 compounds, 1.2% hits | HCT116 PTEN-null viability, CellTiter-Glo, 60 h; hits give low values;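 active = viability at or below a set limit, 4 SD under the median of all tested compounds, cut at about 3.7% in these data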;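 also: PTEN knockout HCT116 line with beta catenin targeted HCT116 as companion control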
HCT116 bCat-KO: beta-catenin-lacking colon tumor cell growth suppression; 140,000 compounds, 1.5% hits; HCT116 beta-catenin knockout viability, CellTiter-Glo, 60 h; hits give low values; viability, % at 10 µM; AID 818;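 active = viability at or under a set limit, the compound median less 4 SD, cut at about 6% in these data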;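 also: 0% = Hyamine 1622 control at 20 µM and 100% = untreated cell control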
The depositor's hits bear a star; / = not tested or not shown. Shown are actives, neighbours in structure and some others; about 3.6% of the full set was active somewhere.

SMILES | hDAT+cocaine | WT yeast gro inh | PTEN del growth | HCT116 bCat-KO
Oc1cccc(/C=N/Nc2cc(N3CCOCC3)nc(N3CCOCC3)n2)c1 | / | -5 | 52 | 51
COc1ccc(N2C(=O)[C@@H]3[C@H](C2=O)[C@H]2c4ccccc4C=CN2[C@@H]3C(C)=O)cc1 | / | -13 | 93 | 92
CC(C)c1ccc(C2CC(c3ccc(Br)cc3)=NN2C(N)=S)cc1 (centres undefined) | / | 65* | 22 | 13
CCOC(=O)C(=NCCOC)NNc1cc(Cl)ccc1Cl | / | 14 | 87 | 84
Cc1ccc2nc(C)cc(Nc3ccc4c(c3)OCCO4)c2c1 | -0.47 | 25 | 12 | 10
O=S(=O)(Nc1cccc2ncccc12)c1cccs1 | -0.042 | 59* | 1.5* | 1.7*
CCc1ccc(S(=O)(=O)Nc2ccc(O)c3c(=O)cc(-c4ccccc4Cl)oc23)cc1 | 0.074 | / | / | /
O=C(c1cccc(Br)c1)N1CCN(C(=O)c2cccc(Br)c2)CC1 | 2.2* | 12 | 92 | 98
CCCCC(C)n1[nH]c(=O)cc1N (centres undefined) | -0.93 | 12 | 111 | 97
COc1cc(S(=O)(=O)NCCOC23CC4CC(CC(C4)C2)C3)c(OC)cc1Cl | / | 15 | 75 | 81
Cc1ccc(-n2sc3ccccc3c2=O)cc1 | / | 96 | 1.1* | 1.4*
CC1(C)[C@@H](O)CC[C@]2(C)C3C(O)C=C4[C@H]5C[C@@](C)(CO)CC[C@]5(C)CC[C@]4(C)[C@]3(C)CC[C@@H]12 (some centres undefined) | 0.45 | / | / | /
Cc1cccc(-n2ccnc2SCC(=O)Nc2ccc3c(c2)OCCO3)c1 | 1.8* | 4 | 98 | 93
Cc1occc1-c1nnc(SCC(=O)NCCc2ccccc2)n1C(C)c1ccccc1 (centres undefined) | 2.7* | 0 | 93 | 79
O=C(c1ccc(C(=O)N2CCCc3ccccc32)s1)N1CCCc2ccccc21 | 2.5 | 97* | 87 | 106
Cc1ccc(COn2c(-c3ccc(Cl)cc3Cl)nc3ncccc32)cc1 | 0.25 | 71* | 61 | 67
CCOC(=O)Cc1nc(-c2cccc(C(F)(F)F)c2)no1 | / | 0 | / | /
Cc1ccc(C(c2nnnn2C2CCCCC2)N(C)C2CCCCC2)cc1 (centres undefined) | -0.0023 | 81* | 50 | 48
Cn1c(=NC(=O)CCl)sc2ccccc21 | -0.39 | -20 | 5 | 5.1*
CCC(C)[C@H](NC(=O)N1CCN(c2cccc(C(F)(F)F)c2)CC1)C(=O)OC (some centres undefined) | 3.2* | 24 | 86 | 85
Cc1ccc(-c2nc(NC(=O)c3nn(C)cc3[N+](=O)[O-])sc2C)cc1C | / | 2 | 1.4* | 1.6*
O=Nc1c(O)[nH]c2ccc(F)cc12 | / | -2 | / | /
CC(C)CCNC(=O)c1c(CSc2ccc(Cl)cc2)noc1C(=O)NCc1ccccc1 | 0.23 | / | / | /
CC(N=C1NS(=O)(=O)c2ccccc21)C(=O)N1CCc2ccccc2C1 (centres undefined) | / | 0 | / | /
Clc1cccc(COn2c(-c3ccc(Cl)cc3Cl)nc3ncccc32)c1 | -0.2 | 67* | 56 | 66
SMILES | hDAT+cocaine | WT yeast gro inh | PTEN del growth | HCT116 bCat-KO
CN(CC(=O)Nc1ccc(Cl)c(C(F)(F)F)c1)Cc1cc(=O)n2ccsc2n1 | / | -8 | / | /
O=C(COC(=O)c1ccncc1)Nc1cc(Cl)c(Cl)cc1Cl | / | 71* | 98 | 100
O=C(Nc1ccccc1Cl)NC1(C(=O)N2CCCCC2)CCCCC1 | -1.1 | -6 | 101 | 85
Cc1cccc(NC(=O)CCSc2nnc(Cc3ccccc3)o2)c1 | / | 6 | 93 | 99
Cc1ccc(Cn2ncc3c(N4CCN(c5ccccc5C)CC4)ncnc32)cc1 | 0.15 | 65* | 49 | 39
Cc1c(C(=O)NCCSCc2ccc(Cl)cc2Cl)cccc1[N+](=O)[O-] | 0.17 | 69* | 59 | 58
COc1cccc(OCC(O)CN2CCC(CN3C(=O)c4cccc5cccc(c45)C3=O)CC2)c1 (centres undefined) | / | 20 | / | /
Cc1cncn1CCc1nc2c3ccccc3nc(SCC(=O)Nc3cccc(Cl)c3)n2n1 | / | 20 | 1.0* | 5.3*
Cc1ccc(C(=O)CCC(=O)Nc2cccc(C(F)(F)F)c2)cc1 | -0.66 | 11 | 102 | 102
CN1CCN(c2nc(-c3cccnc3)nc3scc(-c4ccccc4)c23)CC1 | / | 15 | / | /
